Results: PubChem BioAssay (NCI)
Compounds without any hit were thinned out: in the full panel of roughly 79,000, 15% have a hit. Unmarked numbers belong to inactive results. Calls of active or inactive are those of the source. No stated cut-off is given here; in the data, active means growth inhibition above about 70%; inactive means the rest.

What was measured:
[1] = NCI Yeast Anticancer Drug Screen. Data for the rad50 strain (AID 155);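 further: 0% = growth of vehicle-only cultures of the same strain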; settings: S. cerevisiae rad50 strain growth inhibition, stronger effect = higher value
Outline: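 Readout: growth inhibition relative to vehicle-treated cultures. Compound exposure was carried out in a genetically defined yeast strain deficient in DNA damage repair.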

[2] = NCI Yeast Anticancer Drug Screen. Data for the mec2-1 strain (AID 157); settings: S. cerevisiae mec2-1 strain, stronger effect = higher value
Outline: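 Strain: mec2-1 (DNA repair/cell cycle alteration). Compound exposure, then growth measured; inhibition expressed relative to vehicle.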

[3] = NCI Yeast Anticancer Drug Screen. Data for the sgs1 mgt1 strain (AID 161);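 further: 0% = growth of cultures given vehicle only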; settings: S. cerevisiae sgs1 mgt1 strain, stronger effect = higher value
Outline: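 Mutant yeast exposed to compound; growth scored against vehicle-only wells.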

[4] = NCI Yeast Anticancer Drug Screen. Data for the cln2 rad14 strain (AID 165);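 further: 0% = growth equal to vehicle treated cultures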; settings: S. cerevisiae cln2 rad14 strain, stronger effect = higher value
Outline: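 Compounds are applied to the cln2 rad14 yeast strain, and growth is then compared with that of vehicle-treated cultures to give inhibition.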

[5] = NCI Yeast Anticancer Drug Screen. Data for the bub3 strain (AID 167); settings: S. cerevisiae bub3 mutant strain, stronger effect = higher value
Outline: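 Readout: yeast growth inhibition, expressed relative to vehicle-only wells. The test organism is a mutant strain from a panel with lesions in DNA repair or checkpoint genes.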

[6] = NCI Yeast Anticancer Drug Screen. Data for the mlh1 rad18 strain (AID 175); settings: S. cerevisiae mlh1 rad18 strain growth inhibition, stronger effect = higher value
Outline: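 Read-out is yeast growth inhibition, calculated against vehicle-only controls. The compound was applied to a strain engineered with DNA damage repair alterations.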

[7] = at 5.0 µM (retest, dose inferred, filed as 0.5)
[8] = at 50.0 µM (retest, dose inferred, filed as 5.0)

| SMILES | growth inhibition [1, 7] | growth inhibition [1, 8] | growth inhibition ([1]; at 50.0 µM) [%] | growth inhibition [2, 7] | growth inhibition [2, 8] | growth inhibition ([2]; at 50.0 µM) [%] | growth inhibition [3, 7] | growth inhibition [3, 8] | growth inhibition ([3]; at 50.0 µM) [%] | growth inhibition [4, 7] | growth inhibition [4, 8] | growth inhibition ([4]; at 50.0 µM) [%] | growth inhibition [5, 7] | growth inhibition [5, 8] | growth inhibition ([5]; at 50.0 µM) | growth inhibition [6, 7] | growth inhibition [6, 8] | growth inhibition ([6]; at 50.0 µM) [%] |
| --- | --- | --- | --- | --- | --- | --- | --- | --- | --- | --- | --- | --- | --- | --- | --- | --- | --- | --- |
| CC1(C)CNCC(C)(OCc2ccccc2)C(=O)NC(C)(C)CNCC(C)(OCc2ccccc2)C(=O)N1 (stereo not given) | -6% | -19% | -1.9 | -15% | -8% | -3.4 | -8% | 7% | -20.9 | -15% | -5% | 31.5 | -10% | 3% | -68.2% | -10% | 6% | -10.4 |
| Clc1ccc2c(NC3CCC(N4CCCCC4)CC3)ccnc2c1 (stereo not given) | 99% (active) | 97% (active) | -13.2 | 90% (active) | 97% (active) | -25.6 | 93% (active) | 98% (active) | -24.1 | 76% (active) | 97% (active) | 27.1 | 94% (active) | 97% (active) | -79.4% | 98% (active) | 97% (active) | -16 |
| CCCCCCOC(=O)Nc1ccc(S(=O)(=O)N2CCCCC2)cc1 | -7% | 47% | 35.5 | -9% | 56% | 28.1 | 7% | 66% | 50.5 | -87% | 44% | 7.35 | -10% | 41% | 73.8% (active) | -1% | 46% | 52.5 |
| COc1cc(/C=C/C(=O)c2ccc3ccccc3c2)cc(OC)c1OC | 38% | 40% | 7.75 | 49% | 44% | 11.3 | 1% | 45% | 34.4 | 22% | 14% | -5.35 | 22% | 27% | 41.9% | 37% | 44% | 22.6 |
| CCCCCc1cc(Cl)cc(Cl)c1O | -5% | 45% | 60.1 | -23% | 0% | 10.1 | -5% | 26% | 67.5 | 0% | -6% | -13.2 | -22% | -22% | 9.05% | -3% | 18% | 62.1 |
